This note sets out measurements from PubChem BioAssay (NCI).

Holding throughout (experiment): NCI-60 one-dose screen, 48 h (100 = growth as untreated, 0 = no growth, -100 = all killed)
What all share (conditions): 10 µM unless noted

Experiment [1] concerns RPMI-8226 leukemia.
Experiment [2] relates to OVCAR-8 ovarian.
The subject of experiment [3] is OVCAR-5 ovarian.
Experiment [4] relates to OVCAR-4 ovarian.
For experiment [5], the system named is SK-OV-3 ovarian.
The test system of experiment [6] is IGROV1 ovarian.
The test system of experiment [7] is OVCAR-3 ovarian.
Experiment [8] relates to HS 578T breast.
For experiment [9], the system named is NCI/ADR-RES ovarian.
The subject of experiment [10] is T-47D breast.
Experiment [11] relates to BT-549 breast.
The test system of experiment [12] is MDA-MB-435 melanoma.
The subject of experiment [13] is SW-620 colon.
Experiment [14] deals with MCF7 breast.
The test system of experiment [15] is HCT-116 colon.
For experiment [16], the system named is HCC-2998 colon.
Experiment [17] deals with KM12 colon.

Structures are written as SMILES. This is part of a sample that, as a whole, favours compounds with a hit. Of some 83,000 tested, about 20% had one in any assay.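 Results are percent growth after 48 hours of single-concentration exposure. 100 means growth as in untreated cells, lower positive values show inhibition; negative values down to -100 show cell death.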 Values without a mark were called inactive. Calls of active or inactive are those of the source. The calls were made as follows: active = growth percent below 10; inactive = the rest.

Turning to `Cc1nn(-c2ccccc2)c2nc(C)n(-c3ccc(Br)cc3)c(=O)c12`, the growth is 9.81% (active) in experiment [1]; 25.9% in experiment [2]; 36.3% in experiment [3]; 40.1% in [4]; 41.7% in experiment [5]; 30.6% in [6]. Further, the growth in [7] was -31.7% (active); in [8], 15%; in experiment [9], 3.19% (active); in experiment [10] it was 23.4%; in experiment [11], 50.7%; in [12], -5.13% (active). In addition, the growth in experiment [13] is 22.6%; in experiment [14], 13.4%; in [15], 15.7%; in experiment [16], 32.6%; in [17], 43.1%.

`C[C@H](CCC(=O)O)[C@H]1CC[C@H]2[C@@H]3CC[C@@H]4/C(=C\c5ccco5)C(=O)/C(=C\c5ccco5)C[C@]4(C)[C@H]3CC[C@]12C`: the growth in experiment [1] is 3.68% (active); in experiment [2] it was 70.6%; in experiment [3], 113%; in experiment [4], 80%; in experiment [5], 121%; in experiment [6], 93%. For the same molecule, the growth in [7] is 24.6%; in experiment [8] it was 69.3%; in experiment [9], 80%; in [10], 55.6%; in [11], 52.9%; in experiment [12], 37.1%. The growth in experiment [13] is 27.4%; in [14] it was 32.5%; in experiment [15], 21.8%; in experiment [16], 92.8%; in experiment [17], 74.5%.

For `O=S(=O)(Nc1ccc(F)c(Cl)c1)c1ccc(-c2cnc(C3CC3)o2)cc1`, the growth in experiment [2] is 21.7%; in experiment [3], 34.4%; in experiment [4] it was 39.1%; in [5] it was 35.1%; in experiment [6], 27.3%; in experiment [7] it was -8.13% (active). Besides, the growth in experiment [8] is 11.3%; in experiment [9], -17% (active); in experiment [10], 27.4%; in experiment [11] it was 36.3%; in experiment [12], 2.08% (active); in experiment [13], 17.3%. Besides, the growth is 15.5% in experiment [14], 19.7% in [15], 32% in [16] and 30.8% in experiment [17].

Take `NCCN1CCN(c2nccc(-c3ccc4ccccc4c3)n2)CC1`: the growth is 5.16% (active) in [1]; 71.3% in experiment [2]; 73.8% in experiment [3]; 78.7% in experiment [4]; 51.2% in [6]; 73.8% in experiment [7]. Further, the growth in [8] is 63.9%; in [9], 69.4%; in [10] it was 43.1%; in experiment [11], 82.2%; in experiment [12], -26.4% (active); in experiment [13] it was -37.9% (active). For the same molecule, the growth is 51.2% in experiment [14], 3.52% (active) in [15], 14% in [16] and 48.1% in [17].

As for `COCCOc1ccc(-c2nc3ccc(-c4nc5ccc(N6CCN(C)CC6)cc5[nH]4)cc3[nH]2)cc1`, the growth in experiment [2] was -39% (active); in experiment [3], 45.3%; in [4], 14.1%; in experiment [5], 7.92% (active); in experiment [6], 28.3%; in experiment [7], 2.47% (active). The growth in [8] was -3.7% (active); in experiment [9], 100%; in experiment [10], 2.28% (active); in experiment [11] it was -30.5% (active); in [12] it was -43.6% (active); in experiment [13], 4.55% (active). The growth was 17.7% in experiment [14], -57.6% (active) in experiment [15], -52.7% (active) in experiment [16] and 46.2% in experiment [17].

With `CCCCCCCCCCCCCCCCCCSC1=CC(=O)C(OC)=C(OC)C1=O`, the growth in [1] was 40.8%; in [2] it was 86.2%; in experiment [3], 94.3%; in experiment [4], 109%; in experiment [6], 106%; in [7] it was 98.2%. Besides, the growth is 90.9% in experiment [8]; 91.7% in [9]; 87.9% in experiment [10]; 111% in experiment [11]; 68.2% in [12]; 81.5% in experiment [13]. Further, the values for the growth in experiment [14], in [15] and in experiment [17] were 96.8%, 97.9% and 94.4%, respectively.

On to `C[C@@H]1CC[C@@H]2[C@@H]1[C@H](OC(=O)/C=C/c1ccccc1)[C@]1(C3CCCCC3)C[C@@H](OC(=O)CO)[C@@]2(C)O1`, for which the growth is 44.9% in [1]; 45.2% in experiment [2]; 96% in experiment [3]; 74.8% in experiment [4]; 81.4% in [5]; 81.3% in [6]. The growth was 75.1% in experiment [7]; -22.4% (active) in [8]; 51.1% in [9]; 0.688% (active) in experiment [11]; 87.9% in experiment [12]; 77.6% in experiment [13]. For the same molecule, the growth in experiment [14] was 38.3%; in [15], 52%; in [16], 78%; in [17] it was 69.1%.

As for `CCOC(=O)C12CCCC1=CC(=O)CC2` (stereo not given), the growth in experiment [1] was 98.5%; in experiment [2] it was 96.5%; in experiment [3], 96.3%; in experiment [4], 112%; in [5], 102%; in experiment [6] it was 103%. In addition, the growth in [7] was 116%; in experiment [8] it was 98.2%; in [9], 104%; in [11], 110%; in [12], 112%; in [13], 109%. For the same molecule, the growth in experiment [14] was 101%; in experiment [15], 105%; in experiment [16], 105%; in experiment [17], 106%.

As to `CSc1nc(NCCCNc2ccnc3cc(Cl)ccc23)cc(-c2ccccc2)n1`, the growth in [2] was 81.7%; in experiment [3] it was 95%; in experiment [4], 66.6%; in experiment [5], 82.3%; in experiment [6] it was 67%; in experiment [7], 72.3%. In addition, the growth is 65% in experiment [8]; 67.5% in [9]; 66.3% in experiment [10]; 86.9% in experiment [11]; 55.4% in experiment [12]; 72% in experiment [13]. Besides, the growth in experiment [14] is 6.05% (active); in [15] it was 43.1%; in experiment [16], -59.6% (active); in experiment [17], 68.3%.
